In all, about 5,500 compounds went through this assay and about 2,000 (36%) were called active. Roughly 18% stayed inconclusive and do not appear here. Rule as the data show it: active = normalized growth mostly below about 0.91 (no sharp cut-off); inconclusive = no clear call, values can overlap the other calls; inactive = mostly above about 0.92. The list shows a part of the results.
Assay: chemical genetic growth profiling, strain panel (AID 1159580);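 also: tested at 20 µM; growth read once vehicle control cultures reached saturation at 30 °C; 1 = growth at the plate median or of vehicle wells; lower values mean less growth of the strain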
Details: growth OD
[1] = S. cerevisiae deletion strains, locus YBR021W, strain FUR4, hits give low values
[2] = S. cerevisiae deletion strains, locus YBR229C, strain ROT2, hits give low values
[3] = S. cerevisiae deletion strains, locus YCL029C, strain bik1, hits give low values
[4] = S. cerevisiae deletion strains, locus YDL035C, strain GPR1, hits give low values
[5] = S. cerevisiae deletion strains, locus YDL074C, strain BRE1, hits give low values
[6] = S. cerevisiae deletion strains, locus YDL101C, strain DUN1, hits give low values
[7] = S. cerevisiae deletion strains, locus YDL134C, strain PPH21, hits give low values
[8] = S. cerevisiae deletion strains, locus YDL185W, strain tfp1, hits give low values
[9] = S. cerevisiae deletion strains, locus YDL192W, strain arf1, hits give low values
[10] = S. cerevisiae deletion strains, locus YDR101C, strain arx1, hits give low values
[11] = S. cerevisiae deletion strains, locus YDR162C, strain NBP2, hits give low values
[12] = S. cerevisiae deletion strains, locus YDR318W, strain mcm21, hits give low values
[13] = S. cerevisiae deletion strains, locus YDR388W, hits give low values
[14] = S. cerevisiae deletion strains, locus YDR502C, strain sam2, hits give low values
[15] = S. cerevisiae deletion strains, locus YEL061C, strain CIN8, hits give low values
[16] = S. cerevisiae deletion strains, locus YER110C, hits give low values
[17] = S. cerevisiae deletion strains, locus YER155C, strain BEM2, hits give low values
[18] = S. cerevisiae deletion strains, locus YER167W, strain BCK2, hits give low values
[19] = S. cerevisiae deletion strains, locus YGL078C, strain dbp3, hits give low values
[20] = S. cerevisiae deletion strains, locus YGL086W, strain mad1, hits give low values
[21] = S. cerevisiae deletion strains, locus YGL248W, strain PDE1, hits give low values
[22] = S. cerevisiae deletion strains, locus YGR135W, strain pre9, hits give low values
[23] = S. cerevisiae deletion strains, locus YGR229C, strain SMI1, hits give low values
[24] = S. cerevisiae deletion strains, locus YGR252W, strain gcn5, hits give low values
[25] = S. cerevisiae deletion strains, locus YHR030C, strain SLT2, hits give low values
[26] = S. cerevisiae deletion strains, locus YHR079C, strain IRE1 (second series), hits give low values
[27] = S. cerevisiae deletion strains, locus YHR094C, strain hxt1, hits give low values
[28] = S. cerevisiae deletion strains, locus YHR129C, strain ARP1, hits give low values
[29] = S. cerevisiae deletion strains, locus YHR200W, strain rpn10, hits give low values
[30] = S. cerevisiae deletion strains, locus YIL066C, strain RNR3, hits give low values
[31] = S. cerevisiae deletion strains, locus YIL073C, strain SPO22, hits give low values
[32] = S. cerevisiae deletion strains, locus YIL125W, strain kgd1, hits give low values
[33] = S. cerevisiae deletion strains, locus YIR030C, strain dcg1, hits give low values
[34] = S. cerevisiae deletion strains, locus YJL095W, strain BCK1, hits give low values
[35] = S. cerevisiae deletion strains, locus YJL134W, strain LCB3, hits give low values
[36] = S. cerevisiae deletion strains, locus YJL168C, strain set2, hits give low values
[37] = S. cerevisiae deletion strains, locus YJL187C, strain SWE1 (second series), hits give low values
[38] = S. cerevisiae deletion strains, locus YKL009W, strain mrt4, hits give low values
[39] = S. cerevisiae deletion strains, locus YKL068W, hits give low values
[40] = S. cerevisiae deletion strains, locus YKL085W, strain MDH1 (second series), hits give low values
[41] = S. cerevisiae deletion strains, locus YKL085W, strain MDH1, hits give low values
[42] = S. cerevisiae deletion strains, locus YKR001C, strain vps1, hits give low values
[43] = S. cerevisiae deletion strains, locus YLR039C, strain RIC1, hits give low values
[44] = S. cerevisiae deletion strains, locus YLR058C, strain SHM2, hits give low values
[45] = S. cerevisiae deletion strains, locus YLR102C, strain apc9, hits give low values
[46] = S. cerevisiae deletion strains, locus YLR268W, strain sec22, hits give low values
[47] = S. cerevisiae deletion strains, locus YLR342W, strain FKS1 (second series), hits give low values
[48] = S. cerevisiae deletion strains, locus YLR371W, strain rom2, hits give low values
[49] = S. cerevisiae deletion strains, locus YLR418C, strain cdc73, hits give low values
[50] = S. cerevisiae deletion strains, locus YML016C, strain PPZ1, hits give low values
[51] = S. cerevisiae deletion strains, locus YML032C, strain rad52, hits give low values
[52] = S. cerevisiae deletion strains, locus YML124C, strain tub3, hits give low values
[53] = S. cerevisiae deletion strains, locus YMR078C, strain ctf18, hits give low values
[54] = S. cerevisiae deletion strains, locus YMR223W, strain ubp8, hits give low values
[55] = S. cerevisiae deletion strains, locus YMR307W, strain GAS1, hits give low values
[56] = S. cerevisiae deletion strains, locus YNL067W, strain RPL9B, hits give low values
[57] = S. cerevisiae deletion strains, locus YNL153C, strain GIM3, hits give low values
[58] = S. cerevisiae deletion strains, locus YNL233W, strain BNI4, hits give low values
[59] = S. cerevisiae deletion strains, locus YNL250W, strain rad50, hits give low values
[60] = S. cerevisiae deletion strains, locus YNL271C, strain bni1, hits give low values
[61] = S. cerevisiae deletion strains, locus YNL298W, strain CLA4, hits give low values
[62] = S. cerevisiae deletion strains, locus YNL307C, strain MCK1, hits give low values
[63] = S. cerevisiae deletion strains, locus YNL322C, strain KRE1, hits give low values
[64] = S. cerevisiae deletion strains, locus YNR052C, strain pop2, hits give low values
[65] = S. cerevisiae deletion strains, locus YOL006C, strain TOP1, hits give low values
[66] = S. cerevisiae deletion strains, locus YOL012C, strain htz1
[67] = S. cerevisiae deletion strains, locus YOL147C, strain pex11, hits give low values
[68] = S. cerevisiae deletion strains, locus YOR061W, strain CKA2, hits give low values
[69] = S. cerevisiae deletion strains, locus YOR069W, strain VPS5, hits give low values
[70] = S. cerevisiae deletion strains, locus YOR136W, strain idh2, hits give low values
[71] = S. cerevisiae deletion strains, locus YOR144C, strain elg1, hits give low values
[72] = S. cerevisiae deletion strains, locus YOR184W, strain ser1, hits give low values
[73] = S. cerevisiae deletion strains, locus YOR316C, strain cot1, hits give low values
[74] = S. cerevisiae deletion strains, locus YPL241C, strain CIN2, hits give low values
[75] = S. cerevisiae deletion strains, locus YPR119W, strain clb2, hits give low values
[76] = S. cerevisiae deletion strains, locus YPR141C, strain kar3, hits give low values
[77] = S. cerevisiae deletion strains, locus YPR163C, strain tif3, hits give low values
[78] = S. cerevisiae deletion strains, locus YPR167C, strain met16, hits give low values
[79] = S. cerevisiae deletion strains, strain wtn01, hits give low values

Measured: normalized growth

C=C1C([C@]2(C)C(CC(=O)OC)[C@@](C)(COC(C)=O)OC(=O)C[C@@H]2OC(C)=O)[C@@H](OC=O)[C@H](OC(=O)C(O)C(C)CC)[C@@]2(C)[C@H](c3ccoc3)CC(=O)C12O (stereo not given in full)
inactive: [1] 0.996 | [2] 1 | [3] 1.02 | [4] 1.01 | [5] 1.02 | [6] 1.02 | [7] 1.01 | [8] 1.01 | [9] 1.01 | [10] 1 | [11] 1.02 | [12] 1.01 | [13] 0.998 | [14] 1.01 | [15] 1 | [16] 1.01 | [17] 1.01 | [18] 1 | [19] 1.02 | [20] 1 | [21] 1.01 | [22] 1.04 | [23] 1.06 | [24] 1.03 | [25] 1.01 | [26] 1.02 | [27] 1.01 | [28] 1.01 | [29] 0.995 | [30] 1.01 | [31] 1.09 | [32] 1 | [33] 1.01 | [34] 1.04 | [35] 1.01 | [36] 1.01 | [37] 1.02 | [38] 0.994 | [39] 1.01 | [40] 0.999 | [41] 0.999 | [42] 1.02 | [43] 1.09 | [44] 1.01 | [45] 1.01 | [46] 1 | [47] 1.01 | [48] 1.01 | [49] 1.03 | [50] 1 | [51] 0.991 | [52] 1.01 | [53] 1.02 | [54] 1.01 | [55] 1.1 | [56] 1.02 | [57] 1.01 | [58] 1.03 | [59] 1.01 | [60] 1.01 | [61] 1.03 | [62] 1.01 | [63] 1.01 | [64] 1.01 | [65] 1.04 | [66] 0.797 | [67] 1.01 | [68] 1 | [69] 1.01 | [70] 1 | [71] 1 | [72] 1.01 | [73] 1.01 | [74] 1.01 | [75] 1.01 | [76] 1.02 | [77] 1.01 | [78] 1.01 | [79] 0.997

CCC(C)C(OC(C)=O)C(=O)OC1C(O)C2C3(C)C=CC(=O)C(C)(C)C3CC(OC(=O)C(O)C(C)C)C2(C)C23OC2CC(c2ccoc2)C13C (stereo not given)
inactive: S. cerevisiae deletion strains, locus YAL013W, strain DEP1, hits give low values 1.01 | [1] 0.996 | [2] 0.989 | [3] 0.978 | [4] 0.976 | [5] 1.02 | [6] 1 | [7] 1 | [8] 0.988 | [9] 0.989 | [10] 0.991 | S. cerevisiae deletion strains, locus YDR150W, strain NUM1, hits give low values 1.01 | [11] 1.02 | [12] 0.966 | [13] 0.988 | [14] 1.02 | [15] 1 | [16] 0.992 | [17] 1 | [18] 0.982 | [19] 1 | [20] 0.978 | [21] 0.999 | S. cerevisiae deletion strains, locus YGR078C, strain PAC10, hits give low values 1.04 | [22] 1.02 | [23] 1.02 | [24] 0.946 | [25] 0.994 | [26] 1 | [27] 0.988 | [28] 1 | [29] 0.987 | [30] 0.994 | [31] 0.902 | [32] 0.986 | [33] 0.988 | [34] 1.05 | [35] 0.997 | [36] 0.992 | [37] 1.01 | S. cerevisiae deletion strains, locus YJR043C, strain POL32, hits give low values 0.969 | S. cerevisiae deletion strains, locus YJR075W, strain HOC1, hits give low values 1.01 | [38] 1.08 | [39] 1 | [40] 1.04 | [41] 1.04 | S. cerevisiae deletion strains, locus YKL190W, strain CNB1, hits give low values 0.998 | [42] 0.991 | [43] 0.962 | [44] 0.995 | [45] 0.982 | S. cerevisiae deletion strains, locus YLR262C, strain YPT6, hits give low values 0.973 | [46] 1.02 | S. cerevisiae deletion strains, locus YLR330W, strain CHS5, hits give low values 0.996 | [47] 0.987 | [48] 0.985 | [49] 1 | [50] 1 | [51] 0.97 | [52] 0.993 | [53] 0.977 | [54] 0.983 | S. cerevisiae deletion strains, locus YMR263W, strain SAP30, hits give low values 1.04 | [55] 0.912 | [56] 1.03 | S. cerevisiae deletion strains, locus YNL128W, strain TEP1, hits give low values 1.01 | [57] 1.05 | [58] 1.03 | [59] 0.992 | [60] 0.993 | [61] 0.99 | [62] 0.979 | [63] 0.999 | [64] 0.988 | [65] 0.949 | [66] 2.38 | [67] 0.999 | [68] 1 | [69] 0.978 | [70] 0.979 | [71] 1 | [72] 0.946 | [73] 0.996 | S. cerevisiae deletion strains, locus YPL055C, strain LGE1, hits give low values 1.05 | [74] 1 | [75] 0.993 | [76] 0.99 | [77] 0.986 | [78] 0.99 | [79] 1 | S. cerevisiae strains, strain wild type, hits give low values 0.985
